Results filed as inconclusive are left out. The source made the active and inactive calls. Calls come from the whole dose curve.

The first assay can be described thus: qHTS Assay for Lipid Storage Modulators (AID 1519). For activity change, negative = inhibition: % is set by controls: 0 for no effect and ±100 for the full control effect. The conditions noted are these: Drosophila S3 cells, BODIPY lipid droplet/cell ratio, laser cytometry; at 57.5 µM (top of the series); cells loaded with oleic acid. The essentials: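 Cells seeded at 5,000 per well were treated with compounds over a concentration series and loaded with oleic acid (400 uM, as added). Lipid droplet fluorescence (488 nm excitation, 500-530 nm channel) was read by laser-scanning cytometry and normalized to 20 uM Triacsin C.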
For the compound `C[C@H]1CC2[C@@H]3CCC4=CC(=O)C=C[C@]4(C)[C@@]3(F)[C@@H](O)C[C@]2(C)[C@@]1(O)C(=O)CO` (stereo partly specified), the activity change, negative = inhibition is -0.272% (inactive).

For the compound `COC1=C(OC)C(=O)C(C/C=C(\C)CC/C=C(\C)CC/C=C(\C)CC/C=C(/C)CC/C=C(\C)CC/C=C(\C)CC/C=C(\C)CC/C=C(\C)CC/C=C(\C)CCC=C(C)C)=C(C)C1=O`, the activity change, negative = inhibition is 8.3% (inactive).

For `C=C1CCC2[C@](C)(CO)C(O)CC[C@]2(C)C1C/C=C1/C(=O)OCC1O` (stereo partly specified), the activity change, negative = inhibition is 2.99% (inactive).

Still in this assay, the particulars now being: Drosophila S3 cells, BODIPY lipid droplet/cell ratio, laser cytometry; measured here: cell count channel max response; cells loaded with oleic acid.
Turning to `C[C@H]1CC2[C@@H]3CCC4=CC(=O)C=C[C@]4(C)[C@@]3(F)[C@@H](O)C[C@]2(C)[C@@]1(O)C(=O)CO` (stereo partly specified), the max response was -0.0442%.

For `COC1=C(OC)C(=O)C(C/C=C(\C)CC/C=C(\C)CC/C=C(\C)CC/C=C(/C)CC/C=C(\C)CC/C=C(\C)CC/C=C(\C)CC/C=C(\C)CC/C=C(\C)CCC=C(C)C)=C(C)C1=O`, the max response was 17.1%.

On to `C=C1CCC2[C@](C)(CO)C(O)CC[C@]2(C)C1C/C=C1/C(=O)OCC1O` (stereo partly specified), for which the max response came to 11%.

The values are drawn from PubChem BioAssay (NCATS).
